Measured values: PubChem BioAssay (Tox21)
Inconclusive results are not listed. Activity calls are given as the source filed them. Unless noted, calls come from the whole dose curve.

Key:
[1] = qHTS assay to identify small molecule agonists of the NFkB signaling pathway - cell viability counter screen (AID 1159515); note: series mostly up to about 61 µM; % is set by controls: 0 for no effect and ±100 for the full control effect; nearly all actives have a fitted effect of over 55% in size
Outline: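 Read by CellTiter-Glo luminescence (30 min, room temperature) in the wells also used for the beta-lactamase FRET read. ME-180 NFkB-bla cells at 2,000 per well were plated overnight, then exposed to compound for 5 hr at 37 C.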

[2] = qHTS assay to identify small molecule agonists of the endoplasmic reticulum stress response signaling pathway (AID 1159516; active = well fitted activation curve with a large enough effect in the signal ratio in the repeat runs, not every such curve was filed as active; the % refers to the signal ratio; note: % is set by controls: 0 for no effect and ±100 for the full control effect)
Outline: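 Ratiometric FRET readout (405 nm excitation; 460 and 530 nm emission) of a beta-lactamase gene driven by the ER stress response element, after 2 hr substrate loading. HeLa ESRE-bla cells were seeded overnight and treated with compounds for only 5 hr at 37 C.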

[3] = qHTS assay to identify small molecule agonists of the endoplasmic reticulum stress response signaling pathway - cell viability counter screen (AID 1159517); note: series mostly up to about 61 µM; % is set by controls: 0 for no effect and ±100 for the full control effect; nearly all actives have a fitted effect of over 50% in size
Outline: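 Cpd-treated ESRE-bla HeLa (5 hr, 37 C) → LiveBLAzer 2 hr RT → CellTiter-Glo 30 min RT → luminescence.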

[4] = qHTS assay to identify small molecule antagonists of the retinoid-related orphan receptor gamma (ROR-gamma) signaling pathway - cell viability counter screen (AID 1159520; active = well fitted curve in the direction sought with a large enough effect in the repeat runs; an effect the other way counts as inactive or inconclusive; note: % is set by controls: 0 for no effect and ±100 for the full control effect; nearly all actives have a fitted effect of over 50% in size)
Outline: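 Tet-on ROR gamma CHO cells (1,000/well) were plated 4 hr, given compounds in DMSO for 2 hr at 37 C, then induced with 1 uM final doxycycline for 16 hr. Viability was read as ATP by CellTiter-Glo luminescence after 30 min.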

[5] = target: Nuclear receptor ROR-gamma (Homo sapiens) (UniProt P51449); test: qHTS assay to identify small molecule antagonists of the retinoid-related orphan receptor gamma (ROR-gamma) signaling pathway (AID 1159521; active = well fitted curve in the direction sought with a large enough effect in the repeat runs; an effect the other way counts as inactive or inconclusive;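 note: CHO cells with doxycycline inducible ROR-gamma driving an RORE luciferase reporter; top concentration of the series differs between compounds; % is set by controls: 0 for no effect and ±100 for the full control effect; nearly all actives have a fitted effect of over 50% in size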)
Outline: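 Tet-on ROR-gamma CHO cells with ROR response element-luciferase reporter; compounds added 2 hr before 1 uM doxycycline induction, then 16 hr at 37 C. Antagonism scored as decreased ONE-Glo luminescence.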

[6] = qHTS assay to identify small molecule agonists of the AP-1 signaling pathway - cell viability counter screen (AID 1159525); note: nearly all actives have a fitted effect of over 55% in size
Outline: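 Each titration point was normalised to DMSO and tetra n-octyl ammonium bromide controls. The read was Cell Titer Glo luminescence after 30 min at RT, following 5 h compound exposure of ME-180 AP-1-bla cells at 37 °C.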

[7] = qHTS assay to identify small molecule agonists of the AP-1 signaling pathway (AID 1159526); note: % is set by controls: 0 for no effect and ±100 for the full control effect
[8] = target: Retinoic acid receptor RXR-alpha (Homo sapiens) (UniProt P19793); test: qHTS assay to identify small molecule agonists of the RXR signaling pathway (AID 1159527); note: % is set by controls: 0 for no effect and ±100 for the full control effect; nearly all actives have a fitted effect of over 35% in size
Chain of Retinoic acid receptor RXR-alpha (Homo sapiens) (P19793 whole entry, looked up): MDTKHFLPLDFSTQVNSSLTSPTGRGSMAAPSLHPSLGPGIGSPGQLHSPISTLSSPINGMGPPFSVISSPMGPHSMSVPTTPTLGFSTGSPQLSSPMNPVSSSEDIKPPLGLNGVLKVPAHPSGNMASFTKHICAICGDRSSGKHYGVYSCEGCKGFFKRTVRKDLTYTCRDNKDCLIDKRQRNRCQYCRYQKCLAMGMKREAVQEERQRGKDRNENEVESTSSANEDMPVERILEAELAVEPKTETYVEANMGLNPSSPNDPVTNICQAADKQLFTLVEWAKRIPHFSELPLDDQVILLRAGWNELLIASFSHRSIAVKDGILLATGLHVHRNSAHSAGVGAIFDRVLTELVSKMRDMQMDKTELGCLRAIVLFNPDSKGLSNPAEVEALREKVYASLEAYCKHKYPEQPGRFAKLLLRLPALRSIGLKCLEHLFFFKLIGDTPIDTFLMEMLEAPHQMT
Outline: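 GeneBLAzer RXR-alpha-UAS-bla HEK 293T cells in 2% charcoal-stripped FBS medium were exposed to compounds for 16 hr at 37 C in agonist mode. Beta-lactamase reporter read as 460/530 nm FRET ratio after 2 hr substrate loading.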

[9] = qHTS assay to identify small molecule agonists of the RXR signaling pathway - cell viability counter screen (AID 1159529; active = well fitted curve in the direction sought with a large enough effect in the repeat runs; an effect the other way counts as inactive or inconclusive; note: series mostly up to about 77 µM; % is set by controls: 0 for no effect and ±100 for the full control effect; nearly all actives have a fitted effect of over 50% in size)
Outline: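 RXR-alpha-UAS-bla HEK 293T cells in medium with 2% charcoal-stripped FBS were pre-incubated 5 hr, then compound-treated 16 hr at 37 C. Viability was read by CellTiter-Glo luminescence in the same wells as the beta-lactamase assay, with tetraoctyl ammonium bromide as positive control.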

[10] = qHTS assay to identify small molecule antagonists of the vitamin D receptor (VDR) signaling pathway - cell viability counter screen (AID 743225; active = well fitted curve in the direction sought with a large enough effect in the repeat runs; an effect the other way counts as inactive or inconclusive)
Outline: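 VDR-UAS-bla HEK 293T cells were plated and incubated 4 h at 37C, then dosed with compound plus 3 nM (final) 1-alpha,25-dihydroxyvitamin D3 for 16 h. After the 2 h beta-lactamase read, viability in the same wells was read as CellTiter-Glo luminescence after 30 min at room temperature.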

COc1cc2c(cc1OC)-c1cc3ccc(OC)c(OC)c3c[n+]1CC2
inactive: outcome [1] | outcome [2] | outcome [3] | outcome [4] | Potency [5] | outcome [6] | outcome [7] | Potency [8] | Potency [9]

Cc1ccc(C(=O)Nc2ccc(S(=O)(=O)O)c3cc(S(=O)(=O)O)cc(S(=O)(=O)O)c23)cc1NC(=O)c1cccc(NC(=O)Nc2cccc(C(=O)Nc3cc(C(=O)Nc4ccc(S(=O)(=O)O)c5cc(S(=O)(=O)O)cc(S(=O)(=O)O)c45)ccc3C)c2)c1
inactive: outcome [10] | outcome [1] | outcome [2] | outcome [3] | outcome [4] | Potency [5] | outcome [6] | outcome [7] | Potency [8] | Potency [9]

CCCC[N+](C)(CCCC)CCCC
inactive: outcome [10] | outcome [1] | outcome [2] | outcome [3] | outcome [4] | Potency [5] | outcome [6] | outcome [7] | Potency [8] | Potency [9]

CCOC(=O)c1ccccc1
inactive: outcome [10] | outcome [1] | outcome [2] | outcome [3] | outcome [4] | Potency [5] | outcome [6] | outcome [7] | Potency [8] | Potency [9]

COC(=O)Nc1ccc(Cl)c(Cl)c1
inactive: outcome [1] | outcome [2] | outcome [3] | outcome [4] | Potency [5] | outcome [6] | outcome [7] | Potency [8] | Potency [9]

CC(=O)C1CCCCC1=O (configuration not stated)
inactive: outcome [1] | outcome [2] | outcome [3] | outcome [4] | Potency [5] | outcome [6] | outcome [7] | Potency [8] | Potency [9]

CCN1CCOCC1
inactive: outcome [1] | outcome [2] | outcome [3] | outcome [4] | Potency [5] | outcome [6] | outcome [7] | Potency [8] | Potency [9]

CCOC(=O)C(=O)CCCCCCl
inactive: outcome [1] | outcome [2] | outcome [3] | outcome [4] | Potency [5] | outcome [6] | outcome [7] | Potency [8] | Potency [9]

OCCCCCO
inactive: outcome [1] | outcome [2] | outcome [3] | outcome [4] | Potency [5] | outcome [6] | outcome [7] | Potency [8] | Potency [9]

C=C(C)C(=O)OCC(O)CO (configuration not stated)
inactive: outcome [1] | outcome [2] | outcome [3] | outcome [4] | Potency [5] | outcome [6] | outcome [7] | Potency [8] | Potency [9]

CC(C)NNC(=O)c1ccncc1
inactive: outcome [10] | outcome [1] | outcome [2] | outcome [3] | outcome [4] | Potency [5] | outcome [6] | outcome [7] | Potency [8] | Potency [9]

CC(C)C[C@@H](N)C(=O)O
inactive: outcome [1] | outcome [2] | outcome [3] | activity, negative = cytotoxicity [4] 3.47% [at 19 µM] | activity change, negative = inhibition [5] 6.26% [at 19 µM] | viability change, negative = cytotoxic [6] -0.425% [at 15.8 µM] | activation [7] -5.77% [at 15.8 µM] | activation [8] 4.08% [at 15.8 µM] | activity change, negative = cytotoxicity [9] 4.29% [at 15.8 µM]

O=S(=O)(O)c1cccc2c(S(=O)(=O)O)cccc12
inactive: outcome [10] | outcome [1] | outcome [2] | outcome [3] | outcome [4] | Potency [5] | outcome [6] | outcome [7] | Potency [8] | Potency [9]

CN(C)CCCCCCN(C)C
inactive: outcome [1] | outcome [2] | outcome [3] | outcome [4] | Potency [5] | outcome [6] | outcome [7] | Potency [8] | Potency [9]

O=S(=O)(O)c1cc(O)c(O)c(S(=O)(=O)O)c1
inactive: outcome [1] | outcome [2] | outcome [3] | outcome [4] | Potency [5] | outcome [6] | outcome [7] | Potency [8]

CC[N+](CC)(CC(=O)Nc1c(C)cccc1C)Cc1ccccc1 (tested in a mixture with another compound)
inactive: outcome [1] | outcome [2] | outcome [3] | outcome [4] | Potency [5] | outcome [6] | outcome [7] | Potency [8] | Potency [9]

C=C(C)C(=O)OCC1CCCO1 (configuration not stated)
inactive: outcome [1] | outcome [2] | outcome [3] | outcome [4] | Potency [5] | outcome [6] | outcome [7] | Potency [8] | Potency [9]

CC1OC1C1CCC2(C)OC2C1 (configuration not stated)
inactive: outcome [1] | outcome [2] | outcome [3] | outcome [4] | Potency [5] | outcome [6] | outcome [7] | Potency [8] | Potency [9]

Nc1ccccn1
inactive: outcome [10] | outcome [1] | outcome [2] | outcome [3] | outcome [4] | Potency [5] | outcome [6] | outcome [7] | Potency [8] | Potency [9]

CC[C@H]1OC(=O)[C@H](C)[C@@H](O[C@H]2C[C@@](C)(OC)[C@@H](O)[C@H](C)O2)[C@H](C)[C@@H](O[C@@H]2O[C@H](C)C[C@H](N(C)C)[C@H]2O)[C@](C)(OC)C[C@@H](C)C(=O)[C@H](C)[C@@H](O)[C@]1(C)O
inactive: outcome [1] | outcome [2] | outcome [3] | outcome [4] | Potency [5] | outcome [6] | outcome [7] | Potency [8]

O=C1CCCCCCCCCCCCCCO1
inactive: outcome [10] | outcome [1] | outcome [2] | outcome [3] | outcome [4] | Potency [5] | outcome [6] | outcome [7] | Potency [8] | Potency [9]

CCCCCCC1CCC(=O)O1 (configuration not stated)
inactive: outcome [1] | outcome [2] | outcome [3] | outcome [4] | Potency [5] | outcome [6] | outcome [7] | Potency [8]

CC(=O)Oc1cccc(C)c1
inactive: outcome [10] | outcome [1] | outcome [2] | outcome [3] | outcome [4] | Potency [5] | outcome [6] | outcome [7] | Potency [8] | Potency [9]
